Growth inhibition data for 98 compounds are collected here from PubChem BioAssay AID1259309 (ICCB-Longwood Screening Facility, Harvard Medical School, 2017).

“And” between values parts separate entries of the source, which are not always exact repeats. Equal entries are not always repeated. About 1,800 (0.55%) of roughly 330,000 compounds were called active. The full list was thinned out, with actives kept by preference. Unmarked numbers belong to inactive results. No stated cut-off is given here; in the data, active means growth inhibition above about 68%; inactive means the rest.

A short description of the assay: growth inhibition of ugtP-null S. aureus, primary screen, RN4220 ugtP deletion, OD600 (AID 1259309).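 Further: plate controls were untreated wells for no effect and antibiotic for full effect.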 As to conditions: 16 h, active compounds read high.
Regarding `Cc1cccc(CCN2C(Nc3ccccc3)=NCC2CC(C)C)c1` (stereo not drawn), the growth inhibition was 2.11%.

For the compound `COc1ccc(CNC(=O)CCN2C(=O)c3ccccc3C2=O)cc1`, the growth inhibition is 0.235%.

With `CCN1C(=O)C2C(C1=O)C(c1ccccc1)N1C(=O)c3ccccc3NC(=O)C21` (stereo not drawn), the growth inhibition is -13.8%.

With `CSCCC(NC(=O)c1ccc(Cl)cc1Cl)C(=O)NNC(=O)c1csc(N2CCOCC2)n1` (stereo not drawn), the growth inhibition was 6.67%.

Regarding `CCCC(C#Cc1ccc(N(C)C)cc1)=C1c2ccccc2C(=O)N1c1ccccc1`, the growth inhibition is 13.2%.

Take `Cc1ccc(NC(=S)NN=C2CC(C)(C)Oc3ccc(O)cc32)cc1`: the growth inhibition is -1.6%.

On to `CCOc1cc(C=NNC(=O)c2cccc(S(=O)(=O)N3CCOCC3)c2)ccc1OCC(=O)N(C)C`, for which the growth inhibition was 7.71%.

On to `CCOc1ccc(-c2cc(C)[n+](CCN(CC)CC)c(-c3ccc(OCC)cc3)c2)cc1`, for which the growth inhibition was 97.1% (active).

`O=C(CSc1nc2ccccc2c(=O)n1-c1ccccc1F)N1CCOCC1`: the growth inhibition is -0.774%.

In the case of `O=C(COC(=O)C=Cc1ccccc1)Nc1cc(C(F)(F)F)ccc1N1CCOCC1`, the growth inhibition is -9.22%.

For `C#CCNC(=O)C1=CC(c2csc3ccccc23)CC(OCCCCO)O1` (stereo not drawn), the growth inhibition was -11.2%.

On to `O=C(NC(Nc1nc2ccc([N+](=O)[O-])cc2s1)(C(F)(F)F)C(F)(F)F)c1ccccc1`, for which the growth inhibition is 100% (active).

As for `O=C(c1cccc([N+](=O)[O-])c1)N1CCN(Cc2ccccc2)CC1`, the growth inhibition is 9.07%.

As to `OCCC1CC(O)C(O)[C@]2(OCCCc3ccccc32)O1` (stereo partly drawn), the growth inhibition was 4.16% and 2.75%.

For `CCOC(=O)c1c(NC(=O)C(C)Sc2c[nH]c3ccccc23)sc2c1CCC2` (stereo not drawn), the growth inhibition was 25.3%.

For the compound `CCCc1c(C(=O)NN=Cc2ccncc2)nnn1-c1nonc1N`, the growth inhibition is -1.92%.

As for `N=C1C(c2nc3ccccc3s2)=C(O)CN1NC(=O)c1ccc([N+](=O)[O-])cc1`, the growth inhibition is -0.97%.

Take `O=c1c2ccccc2nc(-c2ccco2)n1-c1ccc(Br)cn1`: the growth inhibition was 11.8%.

Turning to `COc1ccc(C(=O)NN=Cc2ccc(OC(=O)c3cccc4ccccc34)c([N+](=O)[O-])c2)cc1`, the growth inhibition was 96.8% (active).

With `CCCn1c(=O)c(C(=O)NN=Cc2ccc(F)cc2)c(O)c2ccccc21`, the growth inhibition is 101% (active).

`COc1ccc(/C=C/C(=O)c2cc(Br)ccc(=O)c2O)cc1`: the growth inhibition is 95.4% (active).

With `Cc1cc(Nc2ccc(Br)cc2)nc2ccccc12`, the growth inhibition was 84.1% (active).

For the compound `COc1ccccc1C(=O)NCC(=O)OCC(=O)Nc1nnc(-c2ccccc2)o1`, the growth inhibition is -1.67%.

As to `Oc1ccc(C2Nc3cccc4cccc(c34)N2)cc1`, the growth inhibition is 96.6% (active).

As to `CCCCC(O)(CCCC)C(=O)NN=C(C)c1ccc(Cl)cc1`, the growth inhibition is -3.08%.

As for `Cc1cccc(NC(=O)CSC(N)=O)c1C`, the growth inhibition is 8.69%.

As for `CC(=NNC(=O)c1nnn(-c2nonc2N)c1-c1cccs1)c1ccc(O)cc1`, the growth inhibition was -2.71%.

For the compound `CCCCCN1CC(O)=C(c2ccccc2)C1=N`, the growth inhibition was 2.59%.

With `CCC(C)Sc1ccc(C2N[C@@](C)(C(=O)OC)C3C(=O)N(C)C(=O)C23)cc1` (stereo partly drawn), the growth inhibition was 2.56%.

As to `Cc1ccc(C=NNC(=O)c2ccc(C(=O)NN=Cc3ccc(C)s3)o2)s1`, the growth inhibition is -0.554%.

Turning to `O=C(NN=Cc1ccc(-c2ccc(Cl)c(Cl)c2)o1)C(=O)N1CCCC1`, the growth inhibition is -5.08%.

Turning to `Cc1cccc(NC(=S)Nc2ccc(Cl)c(Cl)c2)c1`, the growth inhibition was 98.9% (active).

`Cc1ccc(NCC(=O)NN=Cc2ccc([N+](=O)[O-])o2)cc1`: the growth inhibition was 26.7%.

Consider `COc1ccc(C=NNc2nn3cnnc3c3ccccc23)cc1`, for which the growth inhibition was 12.2%.

For `Fc1cccc(C=NN=Cc2cccc(F)c2)c1`, the growth inhibition is 2.16%.

Turning to `O=C(CC(O)(C(F)(F)F)C(F)(F)F)Nc1ccc(Cl)c(Cl)c1`, the growth inhibition is 100% (active).

`CC(C)c1ccc2c(c1)c(SC(C)(C)C)c(CC(C)(C)C(=O)O)n2Cc1ccc(Cl)cc1`: the growth inhibition is 101% (active).

As for `COc1ccc(CNC(=O)Cc2ccc(-c3ccccc3)cc2)cc1OC`, the growth inhibition is -1.11%.

As to `NC(=O)C(=O)NN=Cc1cccc(C(F)(F)F)c1`, the growth inhibition was 6.69%.

Regarding `CCC(C)(C)c1ccc(OCC(=O)N(C)C)c(C(C)(C)CC)c1`, the growth inhibition is 93.1% (active).

With `CSc1ccc(C2=CC(=O)CC(c3ccc(F)cc3)C2)cc1` (stereo not drawn), the growth inhibition is -1.01%.

For `COc1ccc(C=NNC(=O)COc2ccc(C(C)(C)C)cc2)cc1Cn1nc(C)cc1C`, the growth inhibition is 0.349%.

As to `CN1CCN(C(=O)COc2ccc(C(C)(C)C)cc2Br)CC1`, the growth inhibition is -4.55%.

On to `COc1ccccc1C(=O)Nc1ccccc1C(=O)Nc1ccccc1`, for which the growth inhibition was 6.78%.

Turning to `Cc1nnc(SCC(=O)Nn2cnnc2)s1`, the growth inhibition was -2.34%.

With `Cc1nnc(SCC2=C(C(=O)O)N3C(=O)C(NC(=O)Cn4nc(C)c(Cl)c4C)C3SC2)s1` (stereo not drawn), the growth inhibition is 97.9% (active).

For the compound `Cc1ccc(NC(=S)Nc2ccc(F)cc2)cc1`, the growth inhibition is -2.35%.

Regarding `Cc1ccsc1C=NNC(=O)c1ccncc1`, the growth inhibition is -0.727%.

Take `Cc1nn(-c2ccccc2)c(Cl)c1C=NO`: the growth inhibition was -0.481%.

Turning to `CN1CCN(N=Cc2ccc(-c3ccc([N+](=O)[O-])cc3Cl)o2)CC1`, the growth inhibition was 3.66%.

For `CC=C(C)C(=O)Nc1cccc(C2=NOC3(C2)CC(C(N)=O)N(C(=O)c2ccc(OC)cc2)C3)c1` (stereo not drawn), the growth inhibition is 0.227%.

On to `Cc1nn(-c2ccccc2)c(Cl)c1/C=C/C(=O)c1ccc(O)cc1`, for which the growth inhibition is 86.2% (active).

For `CCN(CC)CCCSc1nc2ccccc2s1`, the growth inhibition is 5.71%.

For `Cc1ccnc2nc(C(=O)Nc3nnc(-c4ccccc4)o3)nn12`, the growth inhibition is 12.9%.

Turning to `CC(=NNc1ccc(S(=O)(=O)N2CCCCC2)cn1)c1ccc(O)cc1`, the growth inhibition was -0.0996%.

`c1ccc2c(CNn3cnnc3)cccc2c1`: the growth inhibition was 4.79%.

As for `COc1cccc(C=NNc2ncnc(N)c2[N+](=O)[O-])c1OC`, the growth inhibition was -0.174%.

Regarding `Cc1cc(C=NNC(=O)c2ccccn2)c(C)n1-c1cccc([N+](=O)[O-])c1`, the growth inhibition was 6.51%.

As to `COc1cccc(C=NNC(=O)c2cc(-c3cccn3C)n[nH]2)c1`, the growth inhibition was -20.1%.

As to `O=C(NN=Cc1ccc(F)cc1)c1ccc(F)cc1`, the growth inhibition was 3.85%.

Take `COc1ccc(CC2CN3C(=NCC3C)N2CCNC(=O)CCC2CCCCC2)cc1` (stereo not drawn): the growth inhibition was -6.07% and 2.3%.

As for `COC(=O)C1=C(C(=O)OC)C2N(C)c3ccccc3[C@@]23CC(C(=O)OC)N(C(C)=O)C3=N1` (stereo partly drawn), the growth inhibition is 3.76%.

In the case of `CCOC(=O)C1(CCOc2ccccc2)CCN(Cc2cc(OC)cc(OC)c2)CC1`, the growth inhibition is 2.42%.

In the case of `CC(=NNC(=O)CNC(=O)C1COc2ccccc2O1)c1ccc([N+](=O)[O-])cc1` (stereo not drawn), the growth inhibition is 0.446%.

Regarding `Clc1cc(-c2ccc(C=Nn3cnnc3)o2)ccc1Br`, the growth inhibition is -3.77%.

Turning to `N#C/C(=C(/O)Cc1cccc2ccccc12)c1nc2ccccc2s1`, the growth inhibition was 88% (active).

In the case of `COC(=O)c1ccccc1-c1ccc(C=NNc2nc(N3CCCC3)nc(N3CCCC3)n2)o1`, the growth inhibition was -8.43%.

As to `Cc1ccc(O)c(-c2cc(C(=O)NCc3ccccc3)[nH]n2)c1`, the growth inhibition was 7.53%.

Regarding `CC(=NNC(=O)c1c(-c2ccccc2Cl)noc1C)c1cccc(NC(=O)C(C)C)c1`, the growth inhibition is -1.85%.

For `COc1cc(C(=O)NN=Cc2cc([N+](=O)[O-])cs2)cc(OC)c1OC`, the growth inhibition is 2.4%.

With `C/[N+]([O-])=C\c1ccc([N+](=O)[O-])o1`, the growth inhibition was 96.9% (active).

In the case of `COc1cccc(-c2cnc(OC(C)(C)C)nc2OC(C)(C)C)c1`, the growth inhibition was 99.2% (active).

As for `COc1ccc2c(c1)C(=O)CC(c1ccccc1)O2` (stereo not drawn), the growth inhibition is 6.73%.

As for `COc1ccc2sc(-c3ccc(S(C)(=O)=O)cc3)c(C#Cc3cncn3C)c2c1`, the growth inhibition is -24.1%.

For `O=C(CN1CCN(Cc2ccccc2)CC1)NN=Cc1ccc(Br)s1`, the growth inhibition was -1.87%.

On to `CC1=CC(=C(C#N)c2nc3ccccc3s2)C=C(C)N1c1ccc(F)cc1F`, for which the growth inhibition was 3.53%.

Turning to `Cc1cc(C)cc(C(=O)NC2C(=O)N3C(C(=O)O)=C(CSc4nnc(C)s4)CSC23)c1` (stereo not drawn), the growth inhibition is 100% (active).

For `CCn1c(/C=C/c2ccc([N+](=O)[O-])o2)nc2ccccc2c1=O`, the growth inhibition is 11.7%.

For the compound `CCOC1OC(C(=O)N2CCN(Cc3ccc4c(c3)OCO4)CC2)=CC(c2cn(C(C)=O)c3ccccc23)C1CCCO` (stereo not drawn), the growth inhibition was -12.6% and 8.11%.

For the compound `O=S(=O)(NCc1ccccn1)c1ccc(Br)s1`, the growth inhibition is 5.99%.

Take `CCC1C/C(=C/c2cccs2)C(=O)/C(=C/c2cccs2)C1` (stereo not drawn): the growth inhibition is 94.7% (active).

On to `Nc1scc[n+]1Cc1cccc2cccnc12`, for which the growth inhibition is 3.29%.

For the compound `COc1cc(NC=C2CC(=O)NC(C)=C2C#N)cc(OC)c1OC`, the growth inhibition is -2.01%.

As to `CC(C)(C=NO)/[N+]([O-])=C/c1ccco1`, the growth inhibition was 3.75%.

Regarding `O=S1(=O)C[C@@H]2N=C(NN=Cc3ccccc3)S[C@@H]2C1`, the growth inhibition was -0.808%.

As for `CCOc1ccc(N2C(=O)CC(S/C(N)=N/N=Cc3cccs3)C2=O)cc1` (stereo not drawn), the growth inhibition is 4.39%.

Turning to `COc1cc(NS(=O)(=O)c2ccc(NC(=O)c3ccc([N+](=O)[O-])cc3)cc2)ncn1`, the growth inhibition is 2.78%.

Take `O=c1[nH]ncc(NN=Cc2cccnc2)c1Cl`: the growth inhibition is 8.44%.

In the case of `N#CC1=C(SCc2ccccc2)NC(=O)C(C#N)C12CCCC2` (stereo not drawn), the growth inhibition is -2.16%.

Turning to `CC(=NOCC(=O)OCC(=O)Nc1cc(S(C)(=O)=O)ccc1Cl)c1ccc2c(c1)OCO2`, the growth inhibition is 4.9%.

As to `COc1ccc(C2CC(=O)C=C(c3ccc4ccn(C)c4c3)C2)cc1` (stereo not drawn), the growth inhibition was 4.99%.

Turning to `COc1cc(C(=O)NN=Cc2cn(Cc3cccc(F)c3)c3ccccc23)ccc1O`, the growth inhibition was -6.8%.

With `COC(=O)C1=C(C(=O)OC)C2N(C)c3ccccc3[C@@]23CC(CO)N(C(=O)c2cccs2)C3=N1` (stereo partly drawn), the growth inhibition was 3.42%.

With `COc1ccc2c(c1OC)CN1CCc3cc4c(cc3C1C2O)OCO4` (stereo not drawn), the growth inhibition is 15.5%.

For the compound `Cc1ccc(OCC(=O)NNC(=S)NCc2ccccc2)cc1`, the growth inhibition is -11.7%.

For the compound `COc1ccc(C2C3=C(CCCC3=O)N(CC(=O)O)C3=C2C(=O)CCC3)cc1`, the growth inhibition was 7.87%.

Regarding `Cc1nc2cc(NC(=O)CSc3nc4c(C)cccc4cc3C#N)ccc2s1`, the growth inhibition was 96.5% (active).

Regarding `COc1ccc(-c2csc3ncnc(N4CCN(S(=O)(=O)c5ccccc5C#N)CC4)c23)cc1`, the growth inhibition is 95.8% (active).
